Laboratory results: the supplement of paper PMC3545927
This is one part of the list. No count for the full screen is at hand.

Target: furin, P09958
Assay: furin cleavage Z-score vs untreated control; higher = more cleavage, active = 3.5 or more, inactive = 1 or less, 8 variable residues between constant flanks
Procedure, shortened: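 Sequencing of released DNA, tagged with adapters by PCR, gave read counts used as abundance. That DNA was freed when purified furin cut N-terminally bead-bound 8-mer peptides fused to a cDNA oligonucleotide, in 0.01 ml reactions at 1:10 enzyme:substrate in 50 mM HEPES pH 7.5 with CaCl2 and NaCl, lasting 7.5, 15 or 30 min. The cleavage Z-score was the lowess-adjusted log count versus furin-free reactions, scaled by median absolute deviation.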

Sequence of furin, P09958 (P09958 whole entry): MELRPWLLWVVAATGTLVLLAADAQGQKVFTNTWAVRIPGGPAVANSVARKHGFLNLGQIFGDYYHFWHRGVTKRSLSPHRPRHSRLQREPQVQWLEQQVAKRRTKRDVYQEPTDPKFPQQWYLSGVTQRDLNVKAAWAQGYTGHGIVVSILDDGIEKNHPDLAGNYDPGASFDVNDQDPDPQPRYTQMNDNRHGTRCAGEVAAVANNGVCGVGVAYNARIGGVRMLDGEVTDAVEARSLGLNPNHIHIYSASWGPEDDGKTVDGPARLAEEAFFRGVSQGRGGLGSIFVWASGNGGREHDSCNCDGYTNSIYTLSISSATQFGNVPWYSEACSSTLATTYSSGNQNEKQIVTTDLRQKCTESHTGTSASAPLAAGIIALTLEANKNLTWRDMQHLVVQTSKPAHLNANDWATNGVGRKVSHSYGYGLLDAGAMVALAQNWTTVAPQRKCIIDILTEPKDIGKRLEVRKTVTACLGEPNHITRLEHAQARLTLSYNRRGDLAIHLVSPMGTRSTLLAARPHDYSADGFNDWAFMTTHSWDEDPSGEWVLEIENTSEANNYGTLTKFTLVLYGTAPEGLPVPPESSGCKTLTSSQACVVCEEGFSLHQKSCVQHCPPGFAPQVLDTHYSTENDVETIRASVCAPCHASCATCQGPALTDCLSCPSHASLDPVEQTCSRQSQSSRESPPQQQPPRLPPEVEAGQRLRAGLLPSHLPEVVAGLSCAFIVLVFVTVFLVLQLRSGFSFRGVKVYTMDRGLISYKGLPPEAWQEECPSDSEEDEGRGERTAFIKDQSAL

## CAARMILMTHAGNASASA [HC1581]
7.5 min
  furin cleavage Z-score: -0.255 (inactive)
15 min
  furin cleavage Z-score: -1.76 (inactive)
30 min
  furin cleavage Z-score: -1.15 (inactive)

## CAAYMNTPGLAGNASASA [HC931]
7.5 min
  furin cleavage Z-score: -0.513 (inactive)
15 min
  furin cleavage Z-score: -1.08 (inactive)
30 min
  furin cleavage Z-score: 0.157 (inactive)

## CAMEPCSQHLAGNASASA [HC1719]
7.5 min
  furin cleavage Z-score: 2.46
15 min
  furin cleavage Z-score: 0.794 (inactive)
30 min
  furin cleavage Z-score: 2.77

## CAGDDDDKAGAGNASASA [EK1]
7.5 min
  furin cleavage Z-score: -2.21 (inactive)
15 min
  furin cleavage Z-score: -1.96 (inactive)
30 min
  furin cleavage Z-score: 0.274 (inactive)

## CARGKRFSQSAGNASASA [FS-2934]
7.5 min
  furin cleavage Z-score: 0.749 (inactive)
15 min
  furin cleavage Z-score: 2.29
30 min
  furin cleavage Z-score: 2

## CARGKRSAGPAGNASASA [FS-1951]
7.5 min
  furin cleavage Z-score: 11.6 (active)
15 min
  furin cleavage Z-score: 13.8 (active)
30 min
  furin cleavage Z-score: 9.13 (active)

## CARGKRSPKSAGNASASA [FS-2672]
7.5 min
  furin cleavage Z-score: 11.3 (active)
15 min
  furin cleavage Z-score: 11 (active)
30 min
  furin cleavage Z-score: 9.78 (active)

## CARGQRSVKAAGNASASA [FS-3250]
7.5 min
  furin cleavage Z-score: 0.885 (inactive)
15 min
  furin cleavage Z-score: -0.415 (inactive)
30 min
  furin cleavage Z-score: 1.5

## CARGKRSCHAAGNASASA [FS-2333]
7.5 min
  furin cleavage Z-score: 5.25 (active)
15 min
  furin cleavage Z-score: 5.05 (active)
30 min
  furin cleavage Z-score: 5.61 (active)

## CARGKRLDGPAGNASASA [FS-3188]
7.5 min
  furin cleavage Z-score: 0.0707 (inactive)
15 min
  furin cleavage Z-score: 0.484 (inactive)
30 min
  furin cleavage Z-score: -0.699 (inactive)

## CARGIRPVGRAGNASASA [FS-2932]
7.5 min
  furin cleavage Z-score: -0.929 (inactive)
15 min
  furin cleavage Z-score: -0.4 (inactive)
30 min
  furin cleavage Z-score: 0.111 (inactive)

## CARGSRFSKSAGNASASA [FS-83]
7.5 min
  furin cleavage Z-score: -0.0204 (inactive)
15 min
  furin cleavage Z-score: -0.301 (inactive)
30 min
  furin cleavage Z-score: 0.871 (inactive)

## CAETPCSAHLAGNASASA [HC2472]
7.5 min
  furin cleavage Z-score: -0.0785 (inactive)
15 min
  furin cleavage Z-score: -0.846 (inactive)
30 min
  furin cleavage Z-score: -1.94 (inactive)

## CAVCSCLWMMAGNASASA [HC526]
7.5 min
  furin cleavage Z-score: -0.293 (inactive)
15 min
  furin cleavage Z-score: -0.986 (inactive)
30 min
  furin cleavage Z-score: -0.164 (inactive)

## CARKKRNGLTAGNASASA [FS-2155]
7.5 min
  furin cleavage Z-score: 5.12 (active)
15 min
  furin cleavage Z-score: 6.11 (active)
30 min
  furin cleavage Z-score: 6.82 (active)

## CARHRRLLSIAGNASASA [FS-3256]
7.5 min
  furin cleavage Z-score: -0.899 (inactive)
15 min
  furin cleavage Z-score: -0.261 (inactive)
30 min
  furin cleavage Z-score: -0.784 (inactive)

## CARHRRALDTAGNASASA [FS-2943]
7.5 min
  furin cleavage Z-score: 5.7 (active)
15 min
  furin cleavage Z-score: 5.62 (active)
30 min
  furin cleavage Z-score: 5.06 (active)

## CARHRRRGSPAGNASASA [FS-2146]
7.5 min
  furin cleavage Z-score: 0.761 (inactive)
15 min
  furin cleavage Z-score: 1.81
30 min
  furin cleavage Z-score: 1.39

## CARHRRVNGTAGNASASA [FS-2492]
7.5 min
  furin cleavage Z-score: 0.115 (inactive)
15 min
  furin cleavage Z-score: -0.477 (inactive)
30 min
  furin cleavage Z-score: -0.55 (inactive)

## CARKKKTEGTAGNASASA [FS-2423]
7.5 min
  furin cleavage Z-score: -1.18 (inactive)
15 min
  furin cleavage Z-score: 0.416 (inactive)
30 min
  furin cleavage Z-score: 0.176 (inactive)

## CARHRRYKALAGNASASA [FS-2556]
7.5 min
  furin cleavage Z-score: -0.784 (inactive)
15 min
  furin cleavage Z-score: -0.33 (inactive)
30 min
  furin cleavage Z-score: 3.08

## CARKKKLVSTAGNASASA [FS-2560]
7.5 min
  furin cleavage Z-score: -1.01 (inactive)
15 min
  furin cleavage Z-score: -1.81 (inactive)
30 min
  furin cleavage Z-score: -1.46 (inactive)

## CARHRRSLRLAGNASASA [FS-1717]
7.5 min
  furin cleavage Z-score: 6.94 (active)
15 min
  furin cleavage Z-score: 6.95 (active)
30 min
  furin cleavage Z-score: 9.37 (active)

## CARHRRMLTPAGNASASA [FS-2946]
7.5 min
  furin cleavage Z-score: 5.72 (active)
15 min
  furin cleavage Z-score: 9.34 (active)
30 min
  furin cleavage Z-score: 8.35 (active)

## CARHRRGQETAGNASASA [FS-2145]
7.5 min
  furin cleavage Z-score: 0.466 (inactive)
15 min
  furin cleavage Z-score: 0.563 (inactive)
30 min
  furin cleavage Z-score: 2.26

## CAMCECSQHLAGNASASA [HC1700]
7.5 min
  furin cleavage Z-score: 0.0737 (inactive)
15 min
  furin cleavage Z-score: 0.814 (inactive)
30 min
  furin cleavage Z-score: -2.77 (inactive)

## CACYSIEPLDAGNASASA [HC1596]
7.5 min
  furin cleavage Z-score: -0.277 (inactive)
15 min
  furin cleavage Z-score: -1.75 (inactive)
30 min
  furin cleavage Z-score: -0.48 (inactive)

## CAATGNLPGCAGNASASA [HC243]
7.5 min
  furin cleavage Z-score: -1.92 (inactive)
15 min
  furin cleavage Z-score: -0.777 (inactive)
30 min
  furin cleavage Z-score: -0.233 (inactive)

## CARNQRIVQLAGNASASA [FS-2435]
7.5 min
  furin cleavage Z-score: -2.13 (inactive)
15 min
  furin cleavage Z-score: 0.536 (inactive)
30 min
  furin cleavage Z-score: 0.203 (inactive)

## CARKKRALDTAGNASASA [FS-2561]
7.5 min
  furin cleavage Z-score: 9.66 (active)
15 min
  furin cleavage Z-score: 11.1 (active)
30 min
  furin cleavage Z-score: 10.8 (active)

## CAQRAYALDTAGNASASA [HC563]
7.5 min
  furin cleavage Z-score: -1.1 (inactive)
15 min
  furin cleavage Z-score: -1.23 (inactive)
30 min
  furin cleavage Z-score: -0.561 (inactive)

## CARKKRALDAAGNASASA [FS-2691]
7.5 min
  furin cleavage Z-score: 9.58 (active)
15 min
  furin cleavage Z-score: 11.5 (active)
30 min
  furin cleavage Z-score: 8.67 (active)

## CALPGIPFVSAGNASASA [HC1162]
7.5 min
  furin cleavage Z-score: -1.14 (inactive)
15 min
  furin cleavage Z-score: 0.0847 (inactive)
30 min
  furin cleavage Z-score: -1.27 (inactive)

## CAKKQRSRRNAGNASASA [FS-1219]
7.5 min
  furin cleavage Z-score: 9.72 (active)
15 min
  furin cleavage Z-score: 9.45 (active)
30 min
  furin cleavage Z-score: 8.79 (active)

## CAQASRTRRNAGNASASA [FS-621]
7.5 min
  furin cleavage Z-score: 11.3 (active)
15 min
  furin cleavage Z-score: 14.2 (active)
30 min
  furin cleavage Z-score: 10.1 (active)

## CATYQRHYRNAGNASASA [FS-512]
7.5 min
  furin cleavage Z-score: 1.23
15 min
  furin cleavage Z-score: 0.916 (inactive)
30 min
  furin cleavage Z-score: 2.99

## CATNPKPQKKAGNASASA [HC162]
7.5 min
  furin cleavage Z-score: -1.19 (inactive)
15 min
  furin cleavage Z-score: -0.825 (inactive)
30 min
  furin cleavage Z-score: -2.33 (inactive)

## CASAPCSAHLAGNASASA [HC2483]
7.5 min
  furin cleavage Z-score: -0.101 (inactive)
15 min
  furin cleavage Z-score: 0.964 (inactive)
30 min
  furin cleavage Z-score: 0.332 (inactive)

## CATVATRDGKAGNASASA [HC283]
7.5 min
  furin cleavage Z-score: -0.692 (inactive)
15 min
  furin cleavage Z-score: -1.6 (inactive)
30 min
  furin cleavage Z-score: -0.623 (inactive)

## CARQPRKQGGAGNASASA [FS-2445]
7.5 min
  furin cleavage Z-score: -0.459 (inactive)
15 min
  furin cleavage Z-score: 0.227 (inactive)
30 min
  furin cleavage Z-score: 0.306 (inactive)

## CARFSRTVQDAGNASASA [FS-2668]
7.5 min
  furin cleavage Z-score: 2.27
15 min
  furin cleavage Z-score: 2.81
30 min
  furin cleavage Z-score: 4.69 (active)

## CANFKRSVASAGNASASA [FS-1847]
7.5 min
  furin cleavage Z-score: 0.0489 (inactive)
15 min
  furin cleavage Z-score: 1.11
30 min
  furin cleavage Z-score: 0.734 (inactive)

## CARFVRSVMSAGNASASA [FS-3248]
7.5 min
  furin cleavage Z-score: 4.15 (active)
15 min
  furin cleavage Z-score: 5.68 (active)
30 min
  furin cleavage Z-score: 5.23 (active)

## CARFLRSVMSAGNASASA [FS-1821]
7.5 min
  furin cleavage Z-score: 1.23
15 min
  furin cleavage Z-score: 4.09 (active)
30 min
  furin cleavage Z-score: 5.69 (active)

## CARFFRSACSAGNASASA [FS-1820]
7.5 min
  furin cleavage Z-score: 0.97 (inactive)
15 min
  furin cleavage Z-score: 0.0813 (inactive)
30 min
  furin cleavage Z-score: -0.895 (inactive)

## CARDERSWFRAGNASASA [FS-2901]
7.5 min
  furin cleavage Z-score: 0.291 (inactive)
15 min
  furin cleavage Z-score: -0.493 (inactive)
30 min
  furin cleavage Z-score: 0.641 (inactive)

## CARFLRSKTLAGNASASA [FS-2415]
7.5 min
  furin cleavage Z-score: 0.914 (inactive)
15 min
  furin cleavage Z-score: 1.56
30 min
  furin cleavage Z-score: 0.306 (inactive)

## CARMLRSVFSAGNASASA [FS-1831]
7.5 min
  furin cleavage Z-score: -0.826 (inactive)
15 min
  furin cleavage Z-score: -0.551 (inactive)
30 min
  furin cleavage Z-score: 1.65

## CARSKRTEQDAGNASASA [FS-2088]
7.5 min
  furin cleavage Z-score: -0.228 (inactive)
15 min
  furin cleavage Z-score: 1.41
30 min
  furin cleavage Z-score: 1.56

## CARFIRSVMSAGNASASA [FS-3246]
7.5 min
  furin cleavage Z-score: 5.54 (active)
15 min
  furin cleavage Z-score: 5.87 (active)
30 min
  furin cleavage Z-score: 8.7 (active)
